The nature of assay [1]: qHTS assay to identify aromatase inhibitors - cell viability counter screen (AID 743084).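 Further: cells stimulated with testosterone during compound exposure; nearly all actives have a fitted effect of over 55% in size.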
The target in assay [2] is Aryl hydrocarbon receptor (Homo sapiens) (UniProt P35869). The experiment in a line: qHTS assay to identify small molecule that activate the aryl hydrocarbon receptor (AhR) signaling pathway (AID 743085). Further: nearly all actives have a fitted effect of over 15% in size. Further: potency means the concentration at half of the fitted maximal effect.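 On activation: HG2L7.5c1 human HepG2 liver cells with stably integrated DRE-driven firefly reporter; series mostly up to about 70 µM.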 The method in brief: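 HepG2 cells (HG2L7.5c1) stably carrying a firefly luciferase reporter driven by 20 dioxin responsive elements were exposed to compound for 24 h at 37C after a 5 h settling period; luminescence rise (ONE-Glo) indicated activation.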

A short description of assay [3]: qHTS assay to identify small molecule that activate the aryl hydrocarbon receptor (AhR) signaling pathway - cell viability counter screen (AID 743086).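 Further: HepG2 liver cells carrying the AhR DRE luciferase reporter; series mostly up to about 70 µM; nearly all actives have a fitted effect of over 45% in size.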 The method in brief:
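HepG2-AhR-luc (HG2L7.5c1) cells, 4000/well, were preincubated 5 h at 37C, exposed to compound in qHTS format for 24 hr at 37C, then given CellTiter-Fluor for 30 min; viability was read as fluorescence in the reporter wells.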

Assay [4] concerns the target Peroxisome proliferator-activated receptor gamma (Homo sapiens) (UniProt P37231). The experiment in a line: qHTS assay to identify small molecule agonists of the peroxisome proliferator-activated receptor gamma (PPARg) signaling pathway (AID 743094; active means well fitted activation curve with a large enough effect in the signal ratio in the repeat runs, not every such curve was filed as active; the % refers to the signal ratio). The method in brief:
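Cells from the PPARg UAS-bla HEK293H line are plated and incubated 5 h at 37C. Compounds in DMSO are pinned in and left 17 h at 37C. LiveBLAzer B/G substrate is then added for 1 h at room temperature before fluorescence is measured.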

The target is the same in assay [5]. Nature of the assay: qHTS assay to identify small molecule antagonists of the peroxisome proliferator-activated receptor gamma (PPARg) signaling pathway (AID 743191; calls by dose curve; further: series mostly up to about 63 µM; nearly all actives have a fitted effect of over 30% in size). The essentials: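 GeneBLAzer PPARg UAS-bla HEK293H cells carrying a UAS-driven beta-lactamase reporter were plated at 3000 cells/well, preincubated 5 h at 37C, then given compound for 17 h at 37C; LiveBLAzer B/G FRET substrate was read after 1 h at room temperature.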

A short description of assay [6]: qHTS assay to identify small molecule antagonists of the peroxisome proliferator-activated receptor gamma (PPARg) signaling pathway - cell viability counter screen (AID 743194). Further: nearly all actives have a fitted effect of over 55% in size. The method in brief:
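PPARg-UAS-bla HEK293H cells were plated, rested 5 h at 37 C, then treated with compounds plus rosiglitazone (50 nM final) for 17 h at 37 C; viability was then read by CellTiter-Glo luminescence after 30 min at room temperature.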

Assay [7] is described as follows: qHTS assay for small molecule agonists of the antioxidant response element (ARE) signaling pathway (AID 743202; active means well fitted activation curve with a large enough effect in the signal ratio in the repeat runs, not every such curve was filed as active; the % refers to the signal ratio; further: potency means the concentration at half of the fitted maximal effect). The method in brief: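 Steps: seed ARE-bla HepG2 cells (2,000/well); incubate 5 h at 37 C; add compounds by pin tool; incubate 16 h at 37 C; add FRET substrate; read fluorescence after 2 h at RT.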
A short description of assay [8]: qHTS assay for small molecule agonists of the antioxidant response element (ARE) signaling pathway - cell viability counter screen (AID 743203; calls by dose curve; further: nearly all actives have a fitted effect of over 55% in size). The method in brief: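 Cytotoxicity was tested in parallel with the ARE reporter screen. ARE-bla HepG2 cells were exposed to compounds for 16 hrs, and viability was taken from CellTiter-Glo luminescence.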
Assay [9] is described as follows: qHTS assay for small molecule activators of the heat shock response signaling pathway - cell viability counter screen (AID 743209). Further: nearly all actives have a fitted effect of over 50% in size. The essentials: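 Cytotoxicity counter screen run in parallel with the HSE beta-lactamase reporter, using the same wells. HeLa HSE-bla cells received compound for 5 h at 37 C; ATP-based CellTiter-Glo luminescence was measured after 30 min at room temperature.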

The nature of assay [10]: qHTS assay for small molecule activators of the heat shock response signaling pathway (AID 743210; active means well fitted activation curve with a large enough effect in the signal ratio in the repeat runs, with a control signal flat, not every such curve was filed as active; the % refers to the signal ratio;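 further: HeLa cells with beta-lactamase reporter driven by heat shock elements; series mostly up to about 63 µM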). The essentials: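 Activation of heat shock element-controlled beta-lactamase expression is measured in HeLa cells by LiveBLAzer FRET fluorescence, with compound exposure lasting 5 h at 37 C and substrate loading 2.5 h at room temperature.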
Assay [11] in a line: qHTS assay to identify small molecule agonists of the peroxisome proliferator-activated receptor delta (PPARd) signaling pathway - cell viability counter screen (AID 743211). Further: nearly all actives have a fitted effect of over 55% in size. The method in brief:
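PPARd-bla HEK293H cells (UAS-beta-lactamase reporter) were treated with compounds for 17 h at 37 C. Viability was then read in the same wells by CellTiter-Glo luminescence after 30 min at room temperature.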

Assay [12] deals with Peroxisome proliferator-activated receptor delta (Homo sapiens) (UniProt Q03181). The experiment in a line: qHTS assay to identify small molecule agonists of the peroxisome proliferator-activated receptor delta (PPARd) signaling pathway (AID 743212; calls by dose curve). The method in brief:
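Cells expressing a UAS-driven beta-lactamase reporter (PPARd-bla HEK293H) were given test compounds after a 5 h settle and kept at 37 C. Reporter activity was then measured as FRET fluorescence using LiveBLAzer B/G substrate.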

A short description of assay [13]: qHTS assay to identify small molecule antagonists of the peroxisome proliferator-activated receptor delta (PPARd) signaling pathway - cell viability counter screen (AID 743213). Further: nearly all actives have a fitted effect of over 50% in size. The method in brief:
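PPARd-bla HEK293H cells (3000/well) got compound plus 300 nM L165041 agonist for 17 h at 37 C. Viability in the same wells came from CellTiter-Glo luminescence after 30 min at room temperature.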

Assay [14] addresses Bile acid receptor (Homo sapiens) (UniProt Q96RI1). Nature of the assay: qHTS assay to identify small molecule antagonists of the farnesoid-X-receptor (FXR) signaling pathway (AID 743217; active means well fitted inhibition curve with a large enough effect in the signal ratio in the repeat runs, not every such curve was filed as active; the % refers to the signal ratio). The essentials: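 Cells carrying a UAS-driven beta-lactamase reporter (GeneBLAzer FXR-UAS-bla HEK 293T) were plated and rested 5 h at 37 °C. Compounds in DMSO were added alongside chenodeoxycholic acid agonist at 50 uM final and left 16 h at 37 °C before FRET substrate readout.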

A short description of assay [15]: qHTS assay to identify small molecule agonists of the farnesoid-X-receptor (FXR) signaling pathway - cell viability counter screen (AID 743218). Further: nearly all actives have a fitted effect of over 45% in size. The method in brief:
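Cells were seeded, left 5 h at 37 C and 5% CO2, then dosed with compound in DMSO for 16 h. After the beta-lactamase FRET read, CellTiter-Glo was added and luminescence measured 30 min later.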

The target in assay [16] is Bile acid receptor (Homo sapiens) (UniProt Q96RI1). The experiment in a line: qHTS assay to identify small molecule agonists of the farnesoid-X-receptor (FXR) signaling pathway (AID 743220; active means well fitted activation curve with a large enough effect in the signal ratio in the repeat runs, not every such curve was filed as active; the % refers to the signal ratio). The essentials:
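FXR-UAS-bla HEK 293T cells carrying a UAS-driven beta-lactamase reporter were plated for 5 h at 37C/5% CO2, then exposed to DMSO-dissolved Tox21 10K compounds for 16 h at 37C. A LiveBLAzer B/G FRET substrate was loaded for 2 h at room temperature before fluorescence reading.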

The nature of assay [17]: qHTS assay to identify small molecule antagonists of the farnesoid-X-receptor (FXR) signaling pathway - cell viability counter screen (AID 743221; active means well fitted cell-killing curve with a large enough effect in the repeat runs, not every such curve was filed as active; further: nearly all actives have a fitted effect of over 50% in size). The essentials:
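FXR-UAS-bla HEK 293T cells were treated with test compounds plus chenodeoxycholic acid (50 uM final) for 16 h at 37 C. Cell viability in the same wells was then read as CellTiter-Glo luminescence after 30 min at room temperature.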

For assay [18], the target named is Vitamin D3 receptor (Homo sapiens) (UniProt P11473). Nature of the assay: qHTS assay to identify small molecule agonists of the vitamin D receptor (VDR) signaling pathway (AID 743222; calls by dose curve). The essentials:
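Cells carrying a VDR-driven beta-lactamase reporter are seeded at 2,000 per well and rested 4 h. Compounds in DMSO are added for 16 h at 37C, and FRET substrate fluorescence is measured after 2 h at room temperature.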

For assay [19] the target is unchanged. The experiment in a line: qHTS assay to identify small molecule antagonists of the vitamin D receptor (VDR) signaling pathway (AID 743223; active means well fitted inhibition curve with a large enough effect in the signal ratio in the repeat runs, not every such curve was filed as active; the % refers to the signal ratio). The method in brief: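 VDR-bla cells were plated, incubated 4 h at 37C, then given compound and 1alpha,25-dihydroxyvitamin D3 (3 nM final). After 16 h at 37C, LiveBLAzer B/G FRET substrate was added for 2 h at room temperature and fluorescence read.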

In assay [20] the target is Peroxisome proliferator-activated receptor delta (Homo sapiens) (UniProt Q03181). The experiment in a line: qHTS assay to identify small molecule antagonists of the peroxisome proliferator-activated receptor delta (PPARd) signaling pathway (AID 743215; active means well fitted inhibition curve with a large enough effect in the signal ratio in the repeat runs, not every such curve was filed as active; the % refers to the signal ratio;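 further: cells stimulated with agonist L165041 at 300 nM final during compound exposure; series mostly up to about 62 µM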). The method in brief: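 Cells: HEK293H with a UAS-driven beta-lactamase reporter responsive to PPARd. Compounds were co-added with L165041 (300 nM, final) and incubated 17 h at 37 C before a 2 h room-temperature FRET substrate step and fluorescence reading.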

Structures are written as SMILES. Several values for one entry are separate records, joined by “and”; a condition that tells them apart may be missing. Identical values can stand only once. Inconclusive results are not listed. Activity calls are given as the source filed them. Unless noted, the call rests on the fitted dose curve; in most records, active means well fitted curve in the direction sought with a large enough effect in the repeat runs; inconclusive means weak or mixed curves; inactive means no such curve, though single readings can be large; an effect the other way counts as inactive or inconclusive.

For eight molecules, Potency and outcome results are on record in PubChem BioAssay (Tox21).

Peroxisome proliferator-activated receptor delta (Homo sapiens), sequence (Q03181 whole entry, looked up): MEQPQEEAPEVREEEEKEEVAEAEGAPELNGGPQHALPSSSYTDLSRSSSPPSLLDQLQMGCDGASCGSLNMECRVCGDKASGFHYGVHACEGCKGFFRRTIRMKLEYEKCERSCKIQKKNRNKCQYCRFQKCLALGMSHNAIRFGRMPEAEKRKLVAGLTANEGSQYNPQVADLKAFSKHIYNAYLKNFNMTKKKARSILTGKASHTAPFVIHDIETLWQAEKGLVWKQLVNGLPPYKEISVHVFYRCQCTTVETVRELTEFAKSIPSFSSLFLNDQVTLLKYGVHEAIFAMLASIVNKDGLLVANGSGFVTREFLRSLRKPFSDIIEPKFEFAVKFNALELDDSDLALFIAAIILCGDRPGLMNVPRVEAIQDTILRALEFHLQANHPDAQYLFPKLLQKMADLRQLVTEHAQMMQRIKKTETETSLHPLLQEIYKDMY
Vitamin D3 receptor (Homo sapiens), sequence (P11473 whole entry, looked up): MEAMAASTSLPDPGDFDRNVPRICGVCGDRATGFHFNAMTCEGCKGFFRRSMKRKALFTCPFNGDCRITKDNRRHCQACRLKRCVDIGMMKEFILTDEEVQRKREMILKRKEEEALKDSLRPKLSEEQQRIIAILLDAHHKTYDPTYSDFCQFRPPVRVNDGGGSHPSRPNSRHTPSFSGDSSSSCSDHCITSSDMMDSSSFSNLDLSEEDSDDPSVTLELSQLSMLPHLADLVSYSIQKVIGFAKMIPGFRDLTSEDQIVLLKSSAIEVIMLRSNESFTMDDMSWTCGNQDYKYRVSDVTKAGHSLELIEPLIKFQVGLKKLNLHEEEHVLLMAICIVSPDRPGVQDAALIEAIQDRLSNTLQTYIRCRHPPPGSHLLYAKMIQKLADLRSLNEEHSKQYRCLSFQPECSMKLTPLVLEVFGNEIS
Aryl hydrocarbon receptor (Homo sapiens), sequence (P35869 whole entry, looked up): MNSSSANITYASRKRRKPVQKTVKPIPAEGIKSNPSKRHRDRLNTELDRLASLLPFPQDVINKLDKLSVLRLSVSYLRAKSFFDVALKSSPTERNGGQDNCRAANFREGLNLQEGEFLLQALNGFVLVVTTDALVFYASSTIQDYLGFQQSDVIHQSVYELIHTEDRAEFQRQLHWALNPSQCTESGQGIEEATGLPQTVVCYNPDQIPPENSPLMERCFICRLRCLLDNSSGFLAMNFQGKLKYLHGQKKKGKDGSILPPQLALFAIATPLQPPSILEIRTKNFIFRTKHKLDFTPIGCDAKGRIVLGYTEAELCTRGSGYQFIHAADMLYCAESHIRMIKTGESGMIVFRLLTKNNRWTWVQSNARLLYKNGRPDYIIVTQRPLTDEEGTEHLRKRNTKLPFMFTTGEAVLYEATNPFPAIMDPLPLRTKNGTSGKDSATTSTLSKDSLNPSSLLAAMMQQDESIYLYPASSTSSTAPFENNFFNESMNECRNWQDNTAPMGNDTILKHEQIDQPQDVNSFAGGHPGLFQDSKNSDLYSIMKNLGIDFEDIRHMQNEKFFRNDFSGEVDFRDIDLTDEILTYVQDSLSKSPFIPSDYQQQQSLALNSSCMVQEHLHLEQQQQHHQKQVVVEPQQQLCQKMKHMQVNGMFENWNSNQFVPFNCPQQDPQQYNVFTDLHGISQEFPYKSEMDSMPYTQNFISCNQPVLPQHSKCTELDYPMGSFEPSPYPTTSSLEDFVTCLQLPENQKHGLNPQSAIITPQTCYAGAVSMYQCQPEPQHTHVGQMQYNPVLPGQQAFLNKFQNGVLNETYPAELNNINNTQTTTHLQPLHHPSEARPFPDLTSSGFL
Bile acid receptor (Homo sapiens), sequence (Q96RI1 whole entry, looked up): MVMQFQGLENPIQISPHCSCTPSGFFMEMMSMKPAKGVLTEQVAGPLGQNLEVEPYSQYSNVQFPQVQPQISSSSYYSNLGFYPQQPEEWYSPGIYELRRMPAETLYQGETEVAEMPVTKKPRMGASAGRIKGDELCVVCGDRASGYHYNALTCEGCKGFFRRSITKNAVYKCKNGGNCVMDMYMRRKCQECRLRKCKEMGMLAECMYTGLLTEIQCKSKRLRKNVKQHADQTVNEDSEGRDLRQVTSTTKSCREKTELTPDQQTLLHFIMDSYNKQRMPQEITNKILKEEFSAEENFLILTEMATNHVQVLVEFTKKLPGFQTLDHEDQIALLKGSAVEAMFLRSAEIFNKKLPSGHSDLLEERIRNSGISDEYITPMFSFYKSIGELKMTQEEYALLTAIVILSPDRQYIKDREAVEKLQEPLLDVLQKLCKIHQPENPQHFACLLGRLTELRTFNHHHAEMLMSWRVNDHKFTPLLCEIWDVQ
Peroxisome proliferator-activated receptor gamma (Homo sapiens), sequence (P37231 whole entry, looked up): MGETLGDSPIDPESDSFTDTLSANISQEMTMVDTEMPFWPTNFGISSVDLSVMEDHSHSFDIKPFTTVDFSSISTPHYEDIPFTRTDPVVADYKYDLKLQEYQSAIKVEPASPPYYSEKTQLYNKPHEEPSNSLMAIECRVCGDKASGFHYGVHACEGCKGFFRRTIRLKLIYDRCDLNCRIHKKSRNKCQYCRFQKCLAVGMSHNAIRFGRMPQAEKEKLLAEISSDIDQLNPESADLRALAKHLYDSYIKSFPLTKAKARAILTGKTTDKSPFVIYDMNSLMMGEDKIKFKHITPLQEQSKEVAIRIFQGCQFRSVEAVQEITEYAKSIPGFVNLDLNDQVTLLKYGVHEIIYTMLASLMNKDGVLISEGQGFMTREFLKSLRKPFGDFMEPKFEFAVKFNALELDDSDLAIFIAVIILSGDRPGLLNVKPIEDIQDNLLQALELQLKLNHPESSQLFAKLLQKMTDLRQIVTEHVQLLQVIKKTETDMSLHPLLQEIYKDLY

With `CC(=O)[C@@]1(O)CC[C@H]2[C@@H]3C[C@H](C)C4=CC(=O)C=C[C@]4(C)[C@@]3(F)[C@@H](O)C[C@@]21C`, the Potency entry in [1], in assay [2], in [3], in assay [5], in assay [6] and in assay [7] was “inactive” each time. Further, the Potency entry in assay [8], in [9], in [11], in assay [13], in assay [14] and in assay [15] was “inactive” throughout. Moreover, the Potency entry in [17] was “inactive”. For the same molecule, the molecule was called inactive in assay [4], in assay [10], in assay [12], in [16], in assay [18] and in assay [19].

For the molecule `Cc1ccc(/C(=C\CN2CCCC2)c2ccccn2)cc1`, the Potency result in assay [1], in [2], in [3], in [5], in assay [6] and in [8] was “inactive” each time. For the same molecule, the Potency entry in assay [11], in [15] and in assay [17] was “inactive” in each case. Moreover, the result in assay [4], in assay [12], in assay [20], in assay [18] and in assay [19] was inactive.

With `CC(=O)Oc1ccc(C(c2ccc(OC(C)=O)cc2)c2ccccn2)cc1`, the Potency entry in [1], in assay [2], in [3], in [5], in assay [6] and in [7] was “inactive” in each case. Also, the Potency result in assay [8], in assay [9], in assay [11], in assay [13] and in [15] was “inactive” throughout. Further, the call in assay [4], in assay [10], in assay [12], in assay [20] and in assay [19] was inactive.

Consider `C=C1C[C@H]2[C@@H]3C=C(C)C4=CC(=O)CC[C@]4(C)[C@H]3CC[C@]2(C)[C@@]1(OC(C)=O)C(C)=O`, for which the Potency entry in assay [1], in assay [2], in [3], in assay [5], in [6] and in assay [8] was “inactive” in each case. Moreover, the Potency entry in assay [11], in [13], in assay [15] and in assay [17] was “inactive” each time. In addition, the result in assay [4] and in assay [10] was inactive. In assay [7], the Potency was 17.6 µM (active) and 29.8 µM (active).

Take `Cc1ccc2c(c1)C(=O)OC2=O`: the Potency entry in assay [1], in [2], in assay [3], in [5], in assay [6] and in assay [7] was “inactive” each time. Moreover, the Potency result in assay [8], in assay [9], in [11], in [13], in [15] and in assay [17] was “inactive” throughout. For the same molecule, the outcome in assay [4], in assay [10], in assay [12], in assay [20], in [18] and in assay [19] was inactive.

`CCCCCCCCCCCCO`: the Potency result in [1], in [2], in assay [3], in [5], in assay [6] and in [7] was “inactive” in each case. In addition, the Potency entry in assay [8], in assay [11], in [13], in assay [14], in assay [15] and in assay [17] was “inactive” throughout. The molecule was classed as inactive in [4], in assay [10], in assay [12], in assay [20], in assay [16] and in assay [18]. Moreover, the call in assay [19] was inactive.

On to `COc1ccc2nc(N)sc2c1`, for which the Potency result in assay [1], in [3], in assay [5], in assay [6], in [7] and in [8] was “inactive” in each case. For the same molecule, the Potency entry in assay [9], in assay [11], in assay [13], in [15] and in assay [17] was “inactive” in each case. In addition, in [2], the Potency is 48.6 µM (active) and 27.3 µM (active). For the same molecule, the call in assay [4], in assay [18] and in [19] was inactive.

Turning to `CC(=O)Nc1ccc2c(c1)Cc1cc(NC(C)=O)ccc1-2`, the Potency entry in [1], in assay [2], in assay [3], in assay [5], in assay [6] and in assay [7] was “inactive” each time. Besides, the Potency result in [8], in assay [9], in assay [11], in [13], in assay [15] and in assay [17] was “inactive” in each case. The molecule was called inactive in [4], in [10], in [12], in assay [20], in [18] and in assay [19].
